Reference: PubChem BioAssay (NCI)
About 79,000 compounds went through this panel and 15% of them were active in at least one assay; those are over-represented in the sample as a whole. A number with no mark means an inactive call. Calls of active or inactive are those of the source. Cut-off read from the data, not from the text of the source: active = growth inhibition above about 70%; inactive = the rest.

Columns and labels:
[1] = NCI Yeast Anticancer Drug Screen. Data for the rad50 strain (AID 155);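 note: 0% = growth of vehicle-only cultures of the same strain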; conditions: S. cerevisiae rad50 strain growth inhibition, hits give high values
Summary of the method: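 Vehicle-treated cultures provide the reference for the growth inhibition reported for compound-exposed, repair-deficient yeast.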

[2] = NCI Yeast Anticancer Drug Screen. Data for the mec2-1 strain (AID 157); conditions: S. cerevisiae mec2-1 strain, hits give high values
Summary of the method: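 Yeast mec2-1 mutant treated with compound. Readout: growth inhibition vs vehicle controls.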

[3] = NCI Yeast Anticancer Drug Screen. Data for the sgs1 mgt1 strain (AID 161);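 note: 0% = growth of cultures given vehicle only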; conditions: S. cerevisiae sgs1 mgt1 strain, hits give high values
Summary of the method: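 Test agents were incubated with a DNA-repair-mutant yeast strain. Growth was then read and compared against vehicle-treated controls.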

[4] = NCI Yeast Anticancer Drug Screen. Data for the cln2 rad14 strain (AID 165);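 note: 0% = growth equal to vehicle treated cultures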; conditions: S. cerevisiae cln2 rad14 strain, hits give high values
Summary of the method: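 cln2 rad14 yeast strain; compound exposure; growth inhibition read vs vehicle controls.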

[5] = NCI Yeast Anticancer Drug Screen. Data for the bub3 strain (AID 167); conditions: S. cerevisiae bub3 mutant strain, hits give high values
Summary of the method: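 Mutant yeast screening strain plus compound; vehicle-treated cultures serve as the 0% inhibition reference.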

[6] = NCI Yeast Anticancer Drug Screen. Data for the mlh1 rad18 strain (AID 175); conditions: S. cerevisiae mlh1 rad18 strain growth inhibition, hits give high values
Summary of the method: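 Yeast w/ defined DNA-repair lesions; compound exposure; growth vs vehicle controls → % inhibition.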

[7] = at 5.0 µM (retest, dose inferred, filed as 0.5)
[8] = at 50.0 µM (retest, dose inferred, filed as 5.0)

SMILES	growth inhibition [1, 7]	growth inhibition [1, 8]	growth inhibition ([1]; at 50.0 µM)	growth inhibition [2, 7]	growth inhibition [2, 8]	growth inhibition ([2]; at 50.0 µM)	growth inhibition [3, 7]	growth inhibition [3, 8]	growth inhibition ([3]; at 50.0 µM)	growth inhibition [4, 7]	growth inhibition [4, 8]	growth inhibition ([4]; at 50.0 µM)	growth inhibition [5, 7]	growth inhibition [5, 8]	growth inhibition ([5]; at 50.0 µM)	growth inhibition [6, 7]	growth inhibition [6, 8]	growth inhibition ([6]; at 50.0 µM)
CCCC#CC(O)(C(=O)OC1CCN(C)CC1)C1CCCCC1 (configuration not stated)	34%	55%	63.5%	36%	53%	45.1%	12%	69%	65.9%	41%	55%	53.5%	23%	56%	58%	46%	79% (active)	53.5%
C=C(CS(=O)(=O)c1ccccc1)[P+](c1ccccc1)(c1ccccc1)c1ccccc1	0%	95% (active)	29.2%	-6%	92% (active)	37.5%	-6%	95% (active)	34.4%	-1%	81% (active)	28.5%	-3%	88% (active)	2.15%	-2%	92% (active)	67.5%
CCOC(=O)C1CN(CCCCCCN2CC(C(=O)OCC)C(=O)C2=O)C(=O)C1=O (configuration not stated)	-11%	4%	22.1%	2%	1%	3.1%	-21%	3%	28.5%	4%	0%	52.9%	0%	2%	0.05%	-2%	0%	30.4%
CN(C)CCCN1c2cc(Cl)ccc2Sc2ccc3ccccc3c21	3%	98% (active)	99.3% (active)	3%	99% (active)	99.3% (active)	3%	99% (active)	99.2% (active)	2%	96% (active)	98.6% (active)	5%	96% (active)	99.5% (active)	28%	98% (active)	99.3% (active)
CC(C)OC(=O)c1ccccc1C(=C1C=C(Br)C(=O)C(Br)=C1)c1cc(Br)c(O)c(Br)c1	85% (active)	95% (active)	90.7% (active)	88% (active)	98% (active)	91.9% (active)	70% (active)	95% (active)	90.9% (active)	96% (active)	97% (active)	88.2% (active)	94% (active)	97% (active)	91% (active)	96% (active)	96% (active)	90.5% (active)
CC(=O)N1C(C(=O)NNc2ccccc2)CSC1c1ccccc1 (configuration not stated)	71% (active)	90% (active)	38.1%	40%	84% (active)	64.6%	75% (active)	89% (active)	44.6%	42%	82% (active)	65%	57%	93% (active)	35.2%	83% (active)	96% (active)	56.1%
Cn1c(=O)[nH]c2nnc(-c3ccccc3)nc2c1=O	7%	89% (active)	56.6%	6%	92% (active)	29.2%	38%	92% (active)	61.5%	-3%	89% (active)	-13.7%	8%	93% (active)	33.4%	13%	90% (active)	68.1%
COC1=C(/C(=N/Nc2ccc([N+](=O)[O-])cc2[N+](=O)[O-])c2ccccc2)COC1=O	-2%	-6%	17.1%	0%	-4%	9.25%	-3%	-7%	-8.25%	4%	15%	4.15%	3%	-3%	93.3% (active)	3%	-6%	4.9%
CN(C)c1ccc(C(c2cc3c(cc2O)OCO3)N2CCCC2)cc1 (configuration not stated)	7%	99% (active)	99.2% (active)	15%	99% (active)	99.4% (active)	-3%	99% (active)	99.2% (active)	-3%	99% (active)	99.1% (active)	0%	99% (active)	99.4% (active)	-7%	99% (active)	99.2% (active)
CNc1ccc2c(c1)Cc1ccccc1-2	36%	92% (active)	97.3% (active)	3%	64%	91.8% (active)	56%	86% (active)	96.9% (active)	2%	79% (active)	92.8% (active)	-7%	45%	77.2% (active)	26%	92% (active)	97.2% (active)
Cc1cc(S(=O)(=O)Nc2nc(N)nc(N(C)C)n2)c(SC(C(=O)O)c2ccccc2)cc1Cl (configuration not stated)	-11%	-4%	-8.65%	-3%	-15%	14.1%	-11%	-8%	-0.25%	-15%	4%	93.2% (active)	14%	-17%	16.1%	-9%	-3%	5.3%
CC1(C)CCC2(CC1)CC(=O)OC(=O)C2	-159%	-162%	-3.9%	-50%	-54%	18.5%	-64%	-62%	6.6%	-59%	-59%	27.8%	-71%	-82%	-3.4%	-145%	-117%	3.95%
COc1ccc2nc3cc(Cl)ccc3c(NCCC[N+](C)(C)CCCCCCCCCCCCCCCC[N+](C)(C)CCCNc3c4ccc(Cl)cc4nc4ccc(OC)cc34)c2c1	85% (active)	99% (active)	49.2%	76% (active)	99% (active)	43.6%	77% (active)	98% (active)	40.4%	76% (active)	98% (active)	76.6% (active)	85% (active)	99% (active)	47.2%	92% (active)	99% (active)	97.8% (active)
CN(C(=O)c1cccs1)C(=S)N1CCN(c2ccccc2)CC1	-26%	66%	79.8% (active)	6%	68%	67%	-2%	70% (active)	84.8% (active)	-8%	56%	49.9%	-14%	83% (active)	61.3%	-18%	90% (active)	67.2%
CCC[CH2][Sn]([CH2]CCC)([O]C(=O)C1CCC(=O)N1)[O]C(=O)C1CCC(=O)N1 (configuration not stated)	93% (active)	93% (active)	90.3% (active)	94% (active)	94% (active)	90.7% (active)	91% (active)	91% (active)	90% (active)	96% (active)	96% (active)	91% (active)	94% (active)	94% (active)	90.9% (active)	95% (active)	95% (active)	88.7% (active)
Cc1ccc(S(=O)(=O)C2C=CC=CC=C2)cc1	-156%	84% (active)	76.8% (active)	-51%	54%	86% (active)	-64%	77% (active)	14.7%	-62%	42%	52%	-71%	66%	71% (active)	-140%	87% (active)	82% (active)
O=[N+]([O-])c1ccccc1N=Nc1c(O)[nH]c2cccc(C(F)(F)F)c12	50%	86% (active)	93.9% (active)	52%	81% (active)	18.5%	60%	90% (active)	83.5% (active)	-60%	92% (active)	50.2%	47%	77% (active)	46.5%	84% (active)	97% (active)	95.1% (active)
COc1ccc(C2c3cn[nH]c3CC3CCCCC32)cc1 (configuration not stated)	25%	98% (active)	75.8% (active)	-8%	99% (active)	83.8% (active)	9%	98% (active)	85.5% (active)	31%	99% (active)	89.8% (active)	-20%	99% (active)	88.3% (active)	8%	98% (active)	90.7% (active)
Cc1ccc(S(=O)(=O)N/N=C2/CC[C@H](C(C)(C)C)C[C@@H]2C)cc1	9%	96% (active)	86.2% (active)	-15%	97% (active)	90% (active)	-2%	98% (active)	77.4% (active)	-35%	85% (active)	87.7% (active)	-18%	97% (active)	84.7% (active)	-1%	98% (active)	76.3% (active)
